Screens: PubChem BioAssay, Broad Institute
Yp Topo-I inh: Y. pestis Topo-I inhibition via cleavage products; Y. pestis Topo-I cleavage product accumulation, plate reader; activity, % at 10 µM; 0.064% of 360,000 active; AID 504884; in the data active = activity above about 50%, passing the limit was not always enough; inconclusive = no clear call, values can overlap the other calls
PrP 5UTR inh: inhibition of PrP 5' UTR reporter expression. cell-based PrP 5' UTR mRNA reporter, plate reader. inhibition, % (concentration not given with the values). 0.35% of 340,000 active. AID 488862; in the data active = inhibition above about 52%; also: 0 = median of the neutral control wells
BioA inh-1: BioA (M. tuberculosis) enzyme inhibition. inhibition, % at 9.99 µM. AID 602481. purified M. tuberculosis BioA enzyme, plate reader. 0.096% of 360,000 active; in the data active = inhibition above about 40%; inconclusive = no clear call, values can overlap the other calls
FadD28 FP inh: blocks FadD28 binding to the bisubstrate probe; fluorescence polarization; inhibition, % at 12.5 µM; 0.22% of 360,000 active; in the data active = inhibition above about 8.5%, passing the limit was not always enough; inconclusive = no clear call, values can overlap the other calls
PfHsp40 yeast: compounds rescuing yeast from Plasmodium falciparum HSP40 toxicity; S. cerevisiae expressing PfHsp40, growth rescue, ATP luminescence; growth rescue, % at 12.5 µM; 0.68% of 340,000 active; in the data active = growth rescue above about 28%, passing the limit was not always enough; inconclusive = no clear call, values can overlap the other calls;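 also: yeast W303a lacking pdr1 and pdr3 grown in galactose medium; growth measured after three days at 30 °C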
BioA inh-2: Mtb BioA enzyme inhibition | purified BioA enzyme, plate reader, dose response | max activity, % | 310 tested, under 10 active | shares compounds with BioA inh-1;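 also: top concentration of the dilution series was 10 µM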
Target sequence (P9WQ81 whole entry, looked up): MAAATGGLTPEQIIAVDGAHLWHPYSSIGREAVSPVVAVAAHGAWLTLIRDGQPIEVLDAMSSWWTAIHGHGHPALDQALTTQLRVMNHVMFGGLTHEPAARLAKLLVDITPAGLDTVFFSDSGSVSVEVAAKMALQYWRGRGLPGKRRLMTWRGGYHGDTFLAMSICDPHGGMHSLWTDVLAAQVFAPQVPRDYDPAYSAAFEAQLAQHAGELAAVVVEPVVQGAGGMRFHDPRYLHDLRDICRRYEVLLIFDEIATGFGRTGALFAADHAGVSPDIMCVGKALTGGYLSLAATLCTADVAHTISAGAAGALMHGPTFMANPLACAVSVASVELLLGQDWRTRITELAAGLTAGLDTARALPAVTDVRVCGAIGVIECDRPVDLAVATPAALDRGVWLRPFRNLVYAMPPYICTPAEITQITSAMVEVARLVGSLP
HepG2 cytotox: HepG2 viability loss; max activity, %; 310 tested, under 10 active; HepG2 cytotoxicity, plate reader; shares compounds with BioA inh-1; AID 651898
NIH3T3 tox 5: cytotoxicity in NIH3T3 cells. shares compounds with BioA inh-1. plate reader. activity change, negative = cytotoxicity, % at 26 µM. 310 tested, under 10 active. AID 651900
* hit, by the source's call; i = inactive; ? = inconclusive; · = not tested or not shown; [ ] = dose if it differs, or a comment. This is a sample that favours compounds with a hit; in the whole collection about 1.1% have one here. Unless noted, no rule for the calls is given here.

SMILES | Yp Topo-I inh | PrP 5UTR inh | BioA inh-1 | FadD28 FP inh | PfHsp40 yeast | BioA inh-2 | HepG2 cytotox | NIH3T3 tox 5
CC(=O)c1ccc(C(=O)NC2CCCN(Cc3ccccc3F)C2)s1 (configuration not stated) | -1.5 | -4.0 | 46.0* | -1.5 | -0.1 | -7.1 | -8.7 | 4.6
O=C(CSc1nnc(-c2ccncc2)n1-c1ccc(Cl)cc1)NCc1cccs1 | -2.3 | -16.0 | 47.4* | -1.8 | -1.2 | -9.6 | -13.1 | -7.8
COC(=O)C[C@H]1CC[C@@H]2[C@H](COC[C@@H](O)CN2C(=O)Nc2cccc(F)c2)O1 | · | · | 42.0* | · | · | -7.3 | i | -5.0
CN(C(=O)CSc1nc2ccccc2c(=O)n1-c1ccccc1Cl)C1CCS(=O)(=O)C1 (configuration not stated) | 15.2 | -13.4 | 49.6* | -1.8 | 1.4 | 9.5 | -8.3 | 0.7
CC(=O)c1ccc(C(=O)N2CCCC(Nc3ccccc3)C2)s1 (configuration not stated) | 1.7 | -24.5 | 64.1* | ? | -1.1 | -8.3 | 23.8 | -0.6
COC(=O)c1ccc(CCc2cc(O)ccc2O)cc1 | -7.9 | -33.3 | · | -3.0 | 2.4 | · | · | ·
C[C@@H]1CN([C@H](C)CO)C(=O)c2cc(/C=C/c3ccccc3)cnc2O[C@H]1CN(C)S(=O)(=O)c1ccccc1 | · | · | 0.6 | · | · | · | · | ·
O=C(c1ccncc1)N1CC[C@@H]2[C@H](CO)Nc3ccc(Br)cc3[C@@H]21 | · | · | 104.3* | · | · | -5.2 | i | -5.0
COC(=O)C1C(=O)C=C(Nc2ccc(F)cc2)CC1c1ccc(OC)cc1 (configuration not stated) | 4.2 | -40.9 | 75.4* | -5.1 | -1.3 | -5.6 | 7.6 | -1.7
O=C(O)CSc1ncnc2scc(-c3ccc(Br)cc3)c12 | -3.8 | 4.3 | 44.9* | -0.6 | 0.9 | -6.0 | 19.2 | -3.1
O=C(C[C@@H]1C[C@@H]2c3cc(NC(=O)c4cccnc4)ccc3O[C@@H]2[C@@H](CO)O1)NCc1cccnc1 | · | · | 41.5* | · | · | -6.9 | i | -5.0
C[C@@H]1CCCCO[C@@H](CN(C)C(=O)Cc2ccccc2)[C@H](C)CN([C@@H](C)CO)C(=O)c2cc(NC(=O)c3ccccc3)ccc2O1 | · | · | -0.5 | · | · | · | · | ·
C[C@@H]1CN([C@@H](C)CO)C(=O)c2cc(NC(=O)Nc3ccc4c(c3)OCO4)ccc2O[C@@H]1CN(C)Cc1ccc(C(=O)O)cc1 | · | · | -0.3 | · | · | · | · | ·
O=C(Nc1cccc(F)c1)C1CCCN(c2cnccn2)C1 (configuration not stated) | -2.3 | -10.8 | 53.3* | 0.4 | 0.2 | -5.8 | -9.0 | 8.1
CCCS(=O)(=O)c1c(S(=O)(=O)CCC)c2c(C)cccn2c1C(N)=O | 5.9 | -15.3 | -0.6 | 0.0 | -1.3 | · | · | ·
Cc1nc2c(C(=O)N3CCN(c4ccccn4)CC3)cnn2c(C)c1Cc1cccc(Cl)c1 | 19.1 | -16.1 | 40.2* | -1.9 | 2.1 | -6.5 | 11.1 | 5.1
COc1ccc(NC(=O)N(C)C[C@@H]2OCCCC[C@H](C)Oc3ccc(NS(=O)(=O)c4ccc(Cl)cc4)cc3C(=O)N([C@H](C)CO)C[C@H]2C)cc1 | · | · | -0.5 | · | · | · | · | ·
CCN(CCc1ccccc1)c1ccc2c(c1)C1CC2CCN1Cc1ccccc1 (configuration not stated) | 15.7 | · | -0.4 | -2.3 | · | · | · | ·
Cc1ccc(NC(=O)CNC(=O)N2CC(=O)Nc3ccccc32)cc1F | 2.2 | -22.3 | 1.5 | -2.2 | 0.8 | · | · | ·
CCOc1ccc(Cn2cc(F)c(=O)[nH]c2=O)cc1 | -7.8 | -5.3 | -1.6 | 1.4 | 0.9 | · | · | ·
COc1cc([N+](=O)[O-])c2nc(C=NNC(N)=S)ccc2c1 | -7.3 | -8.8 | · | -0.3 | -1.1 | · | · | ·
COc1ccc(F)cc1C(=O)C1CCCN(C(=O)c2ccc(C(C)=O)s2)C1 (configuration not stated) | 11.1 | -9.8 | 70.9* | -2.4 | 2.4 | -8.4 | -16.4 | -3.1
O=C(C[C@@H]1C[C@@H]2c3cc(NC(=O)c4cccnc4)ccc3O[C@@H]2[C@@H](CO)O1)NCc1cccc(F)c1 | · | · | 50.6* | · | · | -8.0 | i | 1.3[23.5 µM]
COc1cc(C(=O)O/N=C2\C=CC(=O)C=C2C)cc(OC)c1OC | -13.0 | -6.6 | · | 1.1 | -1.4 | · | · | ·
O=C(C[C@H]1C[C@H]2c3cc(NC(=O)c4cccnc4)ccc3O[C@H]2[C@H](CO)O1)NCc1ccccn1 | · | · | 40.4* | · | · | -2.5 | i | -5.6
